# Assay outcomes from PubChem.
# An excerpt weighted towards active compounds, which were near 4.7% of everything screened.
# TIM10 inh = inhibits growth of TIM10 yeast strain | AID 463195 | inhibition, % at 10 µM | S. cerevisiae TIM10 strain growth, BacTiter-Glo luminescence, 24 h | 330,000 tested, 1.4% active;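 active means inhibition of 40% or more at the single tested concentration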;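 further: wild-type TIM10 isogenic control strain grown at permissive 25 °C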
# tim23-1 inh = growth inhibitors of tim23-1 mutant yeast; S. cerevisiae tim23-1 growth, BacTiter-Glo luminescence, 24 h; inhibition, % at 20 µM; 330,000 tested, 1.3% active; AID 463212;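 active means growth inhibition of the mutant yeast at or above 50%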;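 further: temperature-sensitive mutant grown at 25 °C; plate controls were DMSO-treated mutant yeast for no effect and medium wells lacking yeast for full effect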
# PfHsp90 set2 = reduces growth (ATP signal) of yeast expressing P. falciparum Hsp90 | S. cerevisiae expressing PfHsp90, BacTiter-Glo ATP, 48 h; yeast lacking PDR1 and PDR3 efflux regulators | inhibition, % at 9.4 µM | 310,000 tested, 0.32% active | AID 504621;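 active means every replicate shows inhibition above about 80%, whatever the replicate mean, limit read from the data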;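 further: 0% = DMSO neutral controls and 100% = 20 µM radicicol positive controls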
# Calb FLC = C. albicans growth modulation with fluconazole. growth inhibition, % (concentration not given with the values). 300,000 tested, 0.57% active. AID 1979. C. albicans CaCi-2 (fluconazole-resistant clinical isolate) + fluconazole, Alamar Blue growth, 48 h;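 active means growth inhibition above about 58% in most replicates, limit read from the data, passing the limit was not always enough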;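 further: all wells also contain fluconazole at 8 µg/ml as a sub-toxic cotreatment; 0% = median of DMSO wells and 100% = median of geldanamycin control wells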
# tim10-1 inh = tim10-1 yeast growth inhibition. S. cerevisiae tim10-1 ts strain growth, BacTiter-Glo, 24 h. inhibition, % at 20 µM. 330,000 tested, 2.2% active. AID 463190;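 active means inhibition of at least 40%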;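 further: mutant grown at 25 °C; 0% = DMSO wells with yeast and 100% = wells holding no yeast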
# SKKanGAS inh = inhibitors of SKKanGAS S. pyogenes growth in kanamycin (SK-promoter or general growth effect); BacTiter-Glo, 6 h; AID 1662; inhibition, % at 7.5 µM; 300,000 tested, 1.3% active;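 active means mean replicate score, as percent of positive control median, at least 50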;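 further: strain carries kanamycin resistance gene driven by streptokinase promoter and grows in 40 µg/ml kanamycin; loss of luminescence reflects streptokinase promoter inhibition or plain growth inhibition; 0% = median of DMSO wells and 100% = positive control at its reference dose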
# tim10-1 confirm = tim10-1 yeast growth inhibition, confirmed; S. cerevisiae tim10-1 ts strain growth, BacTiter-Glo, 24 h; shares compounds with tim10-1 inh; inhibition, % at 20 µM; 7,400 tested, 56% active;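 active means inhibition of yeast growth at or above a set limit in either of two repeat tests at 20 µM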;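 further: tim10-1 mutant grown at permissive 25 °C to find synthetic lethal compounds; 0% = DMSO yeast wells and 100% = medium wells without yeast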
# tim10 confirm = TIM10 yeast growth inhibition, confirmed | S. cerevisiae tim10 strain growth, BacTiter-Glo luminescence, 24 h | shares compounds with TIM10 inh | 4,600 tested, 63% active | inhibition, % at 10 µM;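 active means inhibition of yeast growth at or above a set limit in either of two replicates at 10 µM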;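 further: this counterscreen used the strain with wild-type TIM10; 0% = yeast with DMSO and 100% = medium wells lacking yeast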
# tim23-1 conf = confirmation of tim23-1 mutant yeast growth inhibitors. 4,400 tested, 83% active. AID 463218. shares compounds with tim23-1 inh. S. cerevisiae tim23-1 growth, BacTiter-Glo luminescence, 24 h. inhibition, % at 20 µM;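 active means inhibition above about 39% in either of two replicate wells at 20 µM, limit read from the data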;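 further: temperature-sensitive tim23-1 mutant grown at 25 °C; 0% = DMSO wells with yeast and 100% = medium wells without yeast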
# Active calls of the source: *; ? = inconclusive; · = no result shown.
SMILES,TIM10 inh,tim23-1 inh,PfHsp90 set2,Calb FLC,tim10-1 inh,SKKanGAS inh,tim10-1 confirm,tim10 confirm,others
CCOC(=O)N1CCN(Cc2ccccn2)CC1,-18,2,-2,?,1,-11,·,·,
O=C(Nc1cccc(S(=O)(=O)N2CCCC2)c1)c1ccco1,3,23,17,·,14,·,·,·,
O=C(Nc1ccc(Cl)cc1)C(Cl)C(=O)c1ccccc1 (stereo not given),59*,70*,71,0,55*,-4,56*,81*,tim23-1 conf=76*
CC(=O)NC1Sc2ccccc2N=C1c1ccccc1 (stereo not given),42*,73*,-26,-11,43*,-9,54*,56*,tim23-1 conf=79*
CN(Cc1ccccc1)C1(CNC(=O)CCC(F)(F)F)Cc2ccccc2C1,-4,21,-5,8,-4,3,·,·,
O=C(CSc1nccc(=O)[nH]1)NCc1ccco1,5,16,-20,-2,-11,1,·,·,
O=C(/C=C/c1ccnc2ccccc12)c1cccs1,79*,67*,85*,66,71*,-10,72*,83*,tim23-1 conf=-29
C=C(C(=O)c1ccccc1)C(CC(=O)c1ccccc1)c1ccccc1 (stereo not given),58*,56*,-4,0,59*,12,51*,-23,tim23-1 conf=56*
COc1ccc(CCC(C)NC(=O)Cc2ccc(OC)c(OC)c2)c(OC)c1 (stereo not given),-3,18,-5,1,28,-7,·,·,
COc1ccc(N2CCCC2)c(NC(=O)c2ccc([N+](=O)[O-])o2)c1,71*,68*,-7,7,62*,2,51*,80*,tim23-1 conf=43*
COc1ccccc1NS(=O)(=O)c1cccc(NC(=O)CCNC(=O)c2ccccc2OC)c1,5,6,·,·,17,·,·,·,
O=C(Nc1ncc([N+](=O)[O-])s1)c1ccco1,46*,53*,38,?,40*,14,40*,23,tim23-1 conf=48*
O=C(COC(=O)c1ccc2c(c1[N+](=O)[O-])C(=O)c1ccccc1C2=O)NC1CC1,60*,76*,-43,42,80*,·,64*,46*,tim23-1 conf=73*
N/C(Cc1ccc([N+](=O)[O-])cc1)=N\OC(=O)c1ccc(Br)o1,64*,60*,4,-4,85*,-1,81*,11,tim23-1 conf=44*
Cn1c(C(=O)N2CCN(c3ccccc3)CC2)cc2cc(Cl)ccc21,17,35,-7,5,10,5,·,·,
CCn1c(O)c(C2=c3ccccc3=NC2=O)c2cc(Br)ccc21,60*,75*,·,0,61*,35,51*,68*,tim23-1 conf=69*
C=C(CCO)C1=CCN(S(=O)C(C)(C)C)[C@@H]1CCO (stereo not given in full),·,·,6,·,·,·,·,·,
CN(C(=O)C1CCC(=O)N(Cc2ccccc2F)C1)C1CCOCC1 (stereo not given),1,8,-20,3,0,-3,·,·,
Cc1cc(C)c(C(=O)CC(=O)c2ccccc2Cl)c(O)c1,39,65*,-6,53,48*,83*,36*,·,tim23-1 conf=76*
O=Cc1coc2ccc3ccccc3c2c1=O,28,76*,3,7,50*,-7,28,·,tim23-1 conf=74*
CCNC(=O)c1ccc2c(c1)C1C3CCC(C3)C1C(c1ccccc1)N2 (stereo not given),41*,63*,-13,19,59*,3,55*,43*,tim23-1 conf=65*
CSc1ccc(/C=C/C(=O)OCC(=O)N2CCN(S(=O)(=O)c3ccc(C)cc3C)CC2)cc1,6,22,3,·,14,·,·,·,
COc1ccc(S(=O)(=O)N2CCN(C(=O)c3cc4c(s3)CCCC4)CC2)cc1,22,50*,-23,·,54*,·,39*,·,tim23-1 conf=57*
CCOC(=O)C1CCN(S(=O)(=O)c2ccc3c4c(cccc24)C(=O)N3CC)CC1,9,22,46,·,9,·,·,·,
COc1ccccc1NS(=O)(=O)c1cc(NC(=O)C2CCCO2)ccc1C (stereo not given),1,2,13,·,3,·,·,·,
S=C(NCc1ccco1)Nc1ccc(Oc2ccc(Cl)cc2)cc1,38,63*,14,-2,46*,25,60*,·,tim23-1 conf=76*
